From PubChem
LDHA block: qHTS assay for inhibitors of human lactate dehydrogenase; purified LDHA, NADH/diaphorase-resazurin fluorescence; stronger effect = lower value; hit rate 0.15% among 480,000; AID 1347041, 2019; activity change, % (values are at about 110 or 230 µM); in the data active = activity change below about -30%; inconclusive = mostly about -25% to -30%
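Remaining NADH was detected by diaphorase (0.133 mg/mL) converting 37 µM resazurin to fluorescent resorufin, read at 0 and 20 minutes. The preceding 5-minute room-temperature reaction used 2 nM LDHA, 0.2 mM sodium pyruvate and 0.06 mM NADH at pH 7.4.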
GLP1R ag: qHTS of GLP-1 Receptor Agonists. HEK293 GLP-1R CRE-luciferase, luminescence, 4-6 h; cells express a hypersensitive GLP-1R form. Potency, µM (doses to about 45.6 µM), usual class: activators. hit rate 0.007% among 380,000. AID 624172, 2012
Target sequence (P43220 whole entry, looked up): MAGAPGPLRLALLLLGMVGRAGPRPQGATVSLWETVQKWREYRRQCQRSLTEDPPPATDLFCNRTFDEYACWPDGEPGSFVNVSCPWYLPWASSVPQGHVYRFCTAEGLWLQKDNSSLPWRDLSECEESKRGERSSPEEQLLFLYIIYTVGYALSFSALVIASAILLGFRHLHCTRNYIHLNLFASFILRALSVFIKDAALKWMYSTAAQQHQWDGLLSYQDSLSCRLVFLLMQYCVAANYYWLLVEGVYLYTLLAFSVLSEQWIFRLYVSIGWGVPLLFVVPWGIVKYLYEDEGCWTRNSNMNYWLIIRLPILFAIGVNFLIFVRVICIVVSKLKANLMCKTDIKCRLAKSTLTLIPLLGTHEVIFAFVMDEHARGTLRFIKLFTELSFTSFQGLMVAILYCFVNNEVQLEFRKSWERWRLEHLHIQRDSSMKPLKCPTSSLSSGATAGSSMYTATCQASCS
p53 reactivator: qHTS assay for re-activators of p53 using a Luc reporter | hit rate 0.063% among 320,000 | Potency, µM (highest dose often 92.2 µM), hits mostly activators | H1299 p53-A138V BP100-luciferase reporter, luminescence, 24 h | AID 504706, 2011; also: nearly all actives have a fitted effect of over 45% in size
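p53-null H1299 cells stably carrying temperature-sensitive p53-A138V and a BP100-luciferase reporter were pinned with compounds (4-point, 1:5 series) and held 24 hrs at 37 deg C. Luminescence was read 10 min after detection reagent.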
ClpP mod: qHTS Assay for Activators of ClpP; AID 651965, 2013; purified B. subtilis ClpP, FRET peptide cleavage, 20 min; hit rate 1.9% among 340,000; Potency, µM (doses to about 57.5 µM); active = well fitted falling curve with a large enough effect; inconclusive = small, poorly fitted or top-dose-only effect; inactive = no such curve, though single readings can be large or run the other way; also: the source files actives as falling curves though it sought activators and does not explain the sign; nearly all actives have a fitted effect of over 65% in size
Target sequence (P80244 whole entry, looked up): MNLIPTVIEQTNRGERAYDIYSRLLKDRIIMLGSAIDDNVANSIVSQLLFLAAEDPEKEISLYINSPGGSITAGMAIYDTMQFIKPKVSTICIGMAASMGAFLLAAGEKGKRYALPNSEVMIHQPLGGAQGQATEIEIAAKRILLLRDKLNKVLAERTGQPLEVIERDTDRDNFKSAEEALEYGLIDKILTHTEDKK
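Purified B. subtilis ClpP, 10 microg/mL final in Tris/HCl pH8 with KCl, BSA, glycerol and Tween-20, cleaved an Abz/nitrotyrosine-quenched decapeptide. Fluorescence (ex 320, em 430) was read at 0 and 20 min at room temperature. Delta was normalized to 5.8 microM ADEP and DMSO/no-enzyme controls.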
HEK293 tox: qHTS of GLP-1 Receptor Inverse Agonists: Cytotox Screen; HEK293 cAMP-luciferase reporter cells, luminescence, 24 h; Potency, µM (titrated, usually from 38.3 µM), hits mostly inhibitors; hit rate 0.13% among 410,000; AID 624418, 2012;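 also: loss of luciferase light is scored as toxicity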
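Luminescence readout: signal drop marks cytotoxicity. Plated cells grew 12 h at 37 °C, 5% CO2, received 23 nL compound for 24 h, then got luciferase reagent, read after 12 min at RT.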
GLP1R inv ag: qHTS of GLP-1 Receptor Inverse Agonists (Inhibition Mode); hit rate 1.6% among 410,000; HEK293 GLP-1R CRE-luciferase, luminescence, 24 h; GLP-1R form is constitutively active; Potency, µM (titrated, usually from 38.3 µM), usual class: inhibitors; Glucagon-like peptide 1 receptor (Homo sapiens), P43220; also: nearly all actives have a fitted effect of over 55% in size
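Inverse agonism was detected as reduced cAMP-driven luciferase luminescence after 24 h compound treatment. The cells were HEK293 clones expressing constitutively active human GLP-1R with the reporter. Reporter-only and GPR119 cell lines served as counterscreen controls.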
Numbers stand for hits; . = inactive; ? = inconclusive; / = no result shown; ! = not confirmed by another sample; [ ] = dose if it differs, or a comment. Only some compounds are listed: those with a hit (about 2.9% of all), similar ones and a draw of the others. Unless noted, calls follow the shape of the dose curve; as a rule, active = well fitted curve in the direction sought with a large enough effect; inconclusive = small, poorly fitted or top-dose-only effect, or another doubt; inactive = no such curve, though single readings can be large; an effect the other way counts as inactive or inconclusive.

SMILES	LDHA block	GLP1R ag	p53 reactivator	ClpP mod	HEK293 tox	GLP1R inv ag
Cc1nnc2sc(SCC(=O)N3CCC(C)CC3)nn2c1=O	.	.	.	.	.	.
C/C(=N\N=C(c1ccccc1)c1ccccc1)c1ccco1	.	.	.	/	.	?
Cc1cc(C)nc(SCC(=O)Nc2ncc(Cc3cccc(Cl)c3)s2)n1	.	.	.	.	.	.
Cn1cc(-c2ccc(C(=O)Nc3cccc(Oc4ccccc4)c3)c3occc23)cn1	.	.	/	22µM	.	.
O=C(COC(=O)c1cc(S(=O)(=O)N2CCOCC2)ccc1O)NCC1CCCO1 (centres undefined)	.	.	.	35µM	.	.
COc1ccc(C(=O)c2c(C(F)(F)F)oc3c2C(=O)c2ccccc2C3=O)cc1	.	.	.	3.2µM	.	7.1µM
CCN(CC)c1cc2c(cc1F)c(=O)c(S(=O)(=O)c1ccc(OC)cc1)cn2Cc1ccccc1	.	/	/	32µM	.	.
CCc1ccc2[nH]c(=O)c(CN(CCCN3CCOCC3)C(=O)Nc3ccccc3)cc2c1	.	.	.	.	.	?
Cc1ccc(NC(=O)Cn2c(-c3nonc3N)nc3ccccc32)cc1C	.	/	/	.	.	.
CN1CCc2c(sc(N)c2C(N)=O)C1	.	.	.	20µM	.	.
C[C@H](CO)N1C[C@H](C)[C@H](CN(C)C(=O)OCc2ccccc2)OCc2cnnn2CCCC1=O	.	.	/	.	.	.
COc1ccc(OC(C)C(=O)NCc2cccnc2)cc1 (centres undefined)	.	.	.	.	.	.
CCC(=O)c1cn(CC(=O)O)c2ccccc12	.	.	.	/	.	.
CC1CCCCN1C(=S)Nc1ccc2nc3n(c(=O)c2c1)CCCCC3 (centres undefined)	.	.	.	28µM	.	.
CC(C)C(NC(=O)C1CCC(C(C)(C)C)CC1)C(=O)NCc1cccnc1 (centres undefined)	.	.	.	.	.	.
COc1ccc(NC(=O)CC2C(=O)N(Cc3ccccc3)C(=S)N2CCN2CCOCC2)cc1 (centres undefined)	.	.	.	8.9µM	.[0.307 µM]	.[0.307 µM]
O=C(CCCOc1ccccc1)Nc1ccncc1	.	.	.	.	.	.
COc1cccc(N(C(=O)Cn2nnc(-c3ccc(C)cc3)n2)C(C(=O)NC(C)(C)C)c2c[nH]c3ccccc23)c1 (centres undefined)	.	.	.	.	.	?
O=C(Nc1ccc2nc3n(c(=O)c2c1)CCCCC3)c1cc([N+](=O)[O-])ccc1F	.	.	.	.	?	11µM
Cc1ccc(N2C(=O)N(CC(=O)Nc3ccc(C)cc3Cl)C(=O)C2C)cc1 (centres undefined)	.	.	.	.	.	?
CCNC(=O)/C(C#N)=C/c1c(N2CCCCCC2)nc2c(C)cccn2c1=O	.	.	.	15.8µM	.	.
CCOc1ccc2cc(C#N)c(SCC(=O)N3CCOCC3)nc2c1	.	.	?	25.1µM	.	.
COC(=O)c1ccccc1-c1ccc(/C=N/Nc2nc(N3CCCC3)nc(N3CCCC3)n2)o1	.	.	.	.	?	10µM
Cc1cc(C)nc(S/C=C/C(=O)c2ccccc2F)n1	.	.	.	35µM	3.5µM	?
CCOC(=O)c1c(C)[nH]c(C(=O)OCC(=O)N2c3ccccc3CC2C)c1C (centres undefined)	.	.	.	.	.	8.9µM
SMILES	LDHA block	GLP1R ag	p53 reactivator	ClpP mod	HEK293 tox	GLP1R inv ag
COC(=O)c1ccc(NC(=S)NC2CC(C)(C)NC(C)(C)C2)cc1	.	.	.	.	.	8.9µM
CCCCC(=O)N1CC(=O)Nc2ccc(F)cc2C1c1ccc(F)cc1 (centres undefined)	.	.	.	20µM!	.	.
O=C(CN1CCN(c2ncc(C(F)(F)F)cc2Cl)CC1)N1CCN(c2ncc(C(F)(F)F)cc2Cl)CC1	.	.	.	.	.	4.5µM
CN(C)CCCNc1oc(-c2ccccc2Cl)nc1S(=O)(=O)c1ccc(F)cc1	.	.	.	.	.	?
Clc1ccccc1Cn1nnc(-c2ccccc2)n1	.	.	?	/	.	.
COCc1ccc(-c2c(-c3ccsc3)oc(=O)c3cc(OC)c(OC)cc23)cc1	.	.	?	31.6µM	.	.
Cc1ccccc1Nc1nnc(-c2ccc(C)c(S(=O)(=O)N3CCCCC3)c2)c2ccccc12	.	/	/	.	.	3.2µM
CCCN(C(=O)c1cc2c(s1)-c1ccccc1SC2)c1ccccc1F	.	/	/	32µM	.	11µM
CCCCCCCOC(=O)C[N+](C)(C)CCOC1CC2CCC1(C)C2(C)C (centres undefined)	.	.	.	/	11µM	?
COc1cccc(Cn2c(N)c(C#N)c3nc4ccccc4nc32)c1OC	.	?	.	13µM	.	.
CCOc1ccc(C(=O)NCC(=O)OCC(=O)c2ccc3c(c2)-c2ccccc2C3)cc1	.	.	.	.	.	.
O=C(OCCN1C(=O)c2cccc3c(N4CCOCC4)ccc(c23)C1=O)c1ccccc1Cl	.	.	.	.	.	?
O=C(C1CCC(CNS(=O)(=O)c2cccs2)CC1)N1CCCCC1 (centres undefined)	.	.	.	.	.	.
CCc1nc(SCc2ccc(Cl)cc2)n[nH]1	.	.	.	.	.	.
Cc1cc2nc(-c3ccc(SCC(=O)Nc4ccc(S(=O)(=O)NC5CC5)cc4)nc3)[nH]c2cc1C	.	.	2.8µM	8.9µM	?	?
CCN1CCc2c(sc(-n3cccc3)c2C(C)NC(=O)Nc2ccccc2C)C1 (centres undefined)	.	/	/	.	.	.
CCOC(=O)c1nn(-c2cccc(C)c2)c2nc(-c3ccccc3)c(C#N)c(=O)n12	.	.	.	32µM	.	.
O=C(NC1CCC(O)CC1)c1ccc(-c2ccc(Cl)cc2)o1 (centres undefined)	.	.	.	25.1µM	.	?
O=C(CC1CCCC1)Nc1ccc(Cl)c(S(=O)(=O)N2CCOCC2)c1	.	.	.	.	.	8.9µM
COc1c(C)oc2cc(O)ccc2c1=O	.	.	.	18µM	.	.
CC(=O)Oc1ccc(CC(C(=O)O)N2C(=O)c3ccccc3C2=O)cc1 (centres undefined)	.	.	.	/	.	.
CCn1ncc(Br)c1C(=O)Nc1ccc(C(C)C)cc1	.	?	.	/	.	8.9µM
C[C@@H]1CN([C@@H](C)CO)C(=O)CCCn2cc(nn2)CO[C@H]1CN(C)S(=O)(=O)c1ccccc1	.	.	/	.	.	.
